# Laboratory results as given in the OligoGym collection.
# Biological target: TNFAIP2
# Assay: pooled miR-30 sensor sort-seq; sequence = guide strand
# Settings: shRNA
# Further: reference of the scale not given here.
row,Sequence,sensor-assay potency score (higher = more potent)
1,TAGCTCCAGAGCTCGGTCCATC,-1.52
2,TAATTCGTCAGCTGCTTGCCTC,-0.825
3,TCAATCTTGATGGCACTGGGGT,-0.553
4,TTGGCAATAACATTGGCCCTGT,-0.0405
5,TTCTGCTCCATGGACATCCGGA,-0.115
6,TATCAAACACGCTAACTCCTAC,-0.68
7,TATCTGTGAGCCCAAGTCCAGC,-1.63
8,TTTCTCTTCCAGTTCTGTCTTC,-0.182
9,TCAACATACATACAAAAGCAGT,-1.49
10,TATCGTTTACAAAGAGTCCTTG,-0.0149
11,TCGGACATGTAAACAAACCAAG,-1.46
12,TTCTGTCTTCCATTCCACCATT,-1.13
